Assay outcomes deposited in PubChem by National Center for Advancing Translational Sciences (NCATS).
IL-1B inflam inh: qHTS for Inhibitors of Inflammasome Signaling: IL-1-beta AlphaLISA Primary Screen | 4.7% of 360,000 active | THP-1 LPS/ATP IL-1B secretion, AlphaLISA, 16 h; stronger effect = lower value | AID 743279, 2014 | activity change, % at 57.5 µM; in the data active means activity change below about -50%; inconclusive means mostly about -30% to -49%
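Secreted IL-1B measured by AlphaLISA bead assay after 16 h compound exposure of THP-1 cells; compounds (final up to 57.5 uM) added 1 h before LPS (250 ng/mL) and ATP (1.25 mM) stimulation; lower signal means less secretion.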
S2 tox: Viability Counterscreen for Primary qHTS for Inhibitors of ATXN expression | S2 cells (HEK-293 line with an ATXN2-luciferase reporter) viability, CellTiter-Fluor protease fluorescence, 24 h | Potency, µM (highest dose often 56.7 µM), usual class: cytotoxic | 0.49% of 400,000 active | AID 651635, 2014; further: nearly all actives have a fitted effect of over 40% in size
HepG2 viability: qHTS for Inhibitors of TGF-b: Cytotox Counterscreen; Potency, µM (doses to about 46.1 µM), most hits filed as cytotoxic; AID 588856, 2011; HepG2 CAGA-GFP viability, ATP luminescence, 18 h; 0.76% of 410,000 active
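HepG2 CAGA-GFP cells (1000/well, DMEM with 1% FBS) received compound, then TGF-beta at 500 pg/mL final, and were incubated 18 hours at 37 degrees C. Viability was read by CellTiter-Glo luminescence. Media-only wells were set as complete cell-killing and DMSO as no toxicity.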
TGFb SMAD3 inh: qHTS for Inhibitors of TGF-b; Potency, µM (top dose mostly 46.1 µM), actives largely listed as inhibitors; 1.2% of 410,000 active; HepG2 CAGA-GFP TGF-b/SMAD3 reporter, GFP fluorescence, 18 h; TGF-beta stimulated, 500 pg/mL final; AID 588855, 2011; further: nearly all actives have a fitted effect of over 65% in size
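HEPG2 CAGA-GFP cells (1000/well, DMEM with 1% FBS) were pre-incubated 2 h at 37 degrees C, given compound by pin tool, then stimulated with TGF-beta at 500 pg/mL final for 18 h before per-cell GFP fluorescence imaging.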
ATXN2 expr inh: Primary qHTS for Inhibitors of ATXN expression; 0.72% of 360,000 active; HEK-293 ATXN2-luciferase reporter, luminescence, 24 h; Potency, µM (top dose mostly 57 µM), actives largely listed as inhibitors; further: nearly all actives have a fitted effect of over 55% in size
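ATXN2-luciferase reporter cells (luciferase flanked by upstream and downstream ATXN2 gene portions) were treated 24 h at 37 °C with compounds at up to 57 uM. SteadyGlo luminescence gave expression; GF-AFC fluorescence gave viability.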
Each line names hits and unclear results; the compound was inactive in the other large screens; ! = not active in a repeat. A selection: hits, their analogues and other compounds. The true share with any hit is near 5.7%. Unless noted, the call rests on the fitted dose curve; in most records, active means well fitted curve in the direction sought with a large enough effect; inconclusive means small, poorly fitted or top-dose-only effect, or another doubt; inactive means no such curve, though single readings can be large; an effect the other way counts as inactive or inconclusive.

O=C(/C=C/c1ccc(N2CCCCC2)c([N+](=O)[O-])c1)c1ccc(O)cc1	IL-1B inflam inh -94.9, S2 tox inconclusive, TGFb SMAD3 inh inconclusive
OCC(O)COc1ccc(Cl)cc1 (centres undefined)	none (no result: IL-1B inflam inh, HepG2 viability, TGFb SMAD3 inh, ATXN2 expr inh)
CCOC(=O)CNC(=O)CSc1nc2c(C)cccc2cc1CC	IL-1B inflam inh -97.7
CCOCCc1nn2c(=O)cc(COC(=O)c3ccccc3NC(=O)C3CCCCC3)nc2s1	none (no result: IL-1B inflam inh)
O=C(c1ccc(N2CCCC2)c([N+](=O)[O-])c1)N1CCN(CCO)CC1	HepG2 viability 7.9µM
COc1ccc(C(=O)C2C(=O)C(=O)N(Cc3ccco3)C2c2cccs2)cc1 (centres undefined)	none (no result: IL-1B inflam inh, S2 tox, ATXN2 expr inh)
CCOC(=O)c1ccccc1NC(=O)Nc1ccc(OC)c(OC)c1	IL-1B inflam inh -67.4
COc1ccccc1C(=O)NCC(=O)N/N=C/c1cc(Br)ccc1OCc1ccccc1	IL-1B inflam inh -78 (no result: ATXN2 expr inh)
OCCOCCn1c(CCNc2nc(-c3ccc(Cl)cc3)cs2)nc2cc(Cl)c(Cl)cc21	S2 tox inconclusive, TGFb SMAD3 inh inconclusive
COc1ccc(C2CC(c3ccc4ccccc4c3)=NN2C(=O)CN2CCC(C(N)=O)CC2)cc1 (centres undefined)	IL-1B inflam inh -82
CCOc1ccc(N(Cc2cc3cc(C)ccc3[nH]c2=O)C(=O)c2cccc(Cl)c2)cc1	none (no result: IL-1B inflam inh)
COc1cc(/C=C/C(C)=NNc2ccccc2)ccc1O	IL-1B inflam inh -94
CCCSc1ncc(Cl)c(C(=O)N2CCN(c3ccc(OC)cc3)CC2)n1	none (no result: IL-1B inflam inh, S2 tox, TGFb SMAD3 inh, ATXN2 expr inh)
CSc1cccc(NC(=S)N2CCC(c3ccccc3)C2)c1 (centres undefined)	IL-1B inflam inh inconclusive
Cn1cc(C=CC(=O)c2cccc(F)c2)cc1C=CC(=O)NO	none (no result: IL-1B inflam inh, S2 tox, HepG2 viability, TGFb SMAD3 inh)
COc1ccc2[nH]c3c(c2c1)CCN1C(=O)C(CC(=O)NCC24CC5CC(CC(C5)C2)C4)C[C@H](C(=O)N2CCOCC2)[C@@]31C (some centres undefined)	IL-1B inflam inh inconclusive, S2 tox inconclusive, TGFb SMAD3 inh inconclusive
O=[N+]([O-])c1ccc(-n2nnnc2-c2ccccc2)cc1	none (no result: ATXN2 expr inh)
COc1ccc(-c2ccc(CCC(=O)O)n2CC(=O)Nc2cccc(C(F)(F)F)c2)cc1	none (no result: IL-1B inflam inh)
CCc1noc(C)c1C(=O)OCC(=O)Nc1nc(-c2ccc(F)c(F)c2)cs1	IL-1B inflam inh -80, S2 tox inconclusive
Nc1nc(-c2cccs2)c(NC(=O)c2ccccc2)s1	IL-1B inflam inh -95, S2 tox 22µM, TGFb SMAD3 inh inconclusive, ATXN2 expr inh inconclusive
CCn1c(C(=O)NCc2ccccc2)cc2sc(Cl)cc21	TGFb SMAD3 inh inconclusive (no result: IL-1B inflam inh)
COc1ccc(C(=O)Nc2cccc(C(=O)N/N=C/c3ccc(OC)cc3OC)c2)cc1	ATXN2 expr inh 11µM
CCOC(=O)c1ccc(-c2c(-c3cc(OC)c(OC)c(OC)c3)noc2C)cc1F	S2 tox inconclusive, TGFb SMAD3 inh 11µM
OC(C#Cc1ccccn1)c1cccs1 (centres undefined)	IL-1B inflam inh -95, S2 tox inconclusive, HepG2 viability 10µM, TGFb SMAD3 inh 16µM, ATXN2 expr inh inconclusive
CC1CN(Cc2cn(C)nc2-c2ccc(Oc3ccccc3)cc2)CCN1C (centres undefined)	IL-1B inflam inh -64
COc1ccc(N2CC(NC(=O)COc3ccccc3C)CC2=O)cc1OC (centres undefined)	none (no result: IL-1B inflam inh)
O=C(/C=C\c1ccc2c(c1)OCO2)CC1(O)C(=O)Nc2ccccc21 (centres undefined)	IL-1B inflam inh -101.4, TGFb SMAD3 inh inconclusive
CC1CN(CCC(=O)NC(c2cccnc2)C(F)(F)F)Cc2cc(Cl)ccc2O1 (centres undefined)	none (no result: IL-1B inflam inh, HepG2 viability, TGFb SMAD3 inh, ATXN2 expr inh)
Cc1cccc2sc(N(CCN(C)C)C(=O)c3ccc4c(c3)OCCO4)nc12	none (no result: IL-1B inflam inh, S2 tox, ATXN2 expr inh)
O=C(Cn1cc(C(=O)C(F)(F)F)c2ccccc21)Nc1ccccc1F	S2 tox inconclusive, HepG2 viability 11µM
Cc1nnc(SCC(=O)Nc2ccccc2)c2ccccc12	IL-1B inflam inh -102
COc1cc(C(=O)N/N=C/c2cn(Cc3ccccc3)c3ccccc23)ccc1O	none
Cc1ccn2c(Nc3ccc4c(c3)OCO4)c(-c3ccc(Cl)cc3)nc2c1	none (no result: IL-1B inflam inh)
CCCCOc1ccc(C(=O)NNC(=S)NC(=O)CC)cc1	IL-1B inflam inh -96, S2 tox inconclusive, ATXN2 expr inh 25µM
CN(CC(O)COC(c1ccccc1)c1ccccc1)C1CCCCC1 (centres undefined)	IL-1B inflam inh -84
C(=Nc1ccc(Nc2ccccc2)cc1)c1ccc2ccccc2c1	IL-1B inflam inh -69, S2 tox inconclusive
O=C(Nc1ccccc1)Nc1cccc2nsnc12	IL-1B inflam inh -74, TGFb SMAD3 inh inconclusive (no result: S2 tox)
O=C(Nc1ccc(N2CCC(c3ccccc3)C2)c(C(=O)O)c1)c1ccc(Cl)cc1 (centres undefined)	none (no result: IL-1B inflam inh)
CN(C)/C=C\C(=C/C(=O)C(F)(F)F)Nc1ccccc1Oc1ccccc1	IL-1B inflam inh -98.4, TGFb SMAD3 inh inconclusive
NC(N)=N/N=C/c1ccc(OCc2ccccc2)cc1	IL-1B inflam inh -83, S2 tox inconclusive, HepG2 viability 13µM, TGFb SMAD3 inh inconclusive, ATXN2 expr inh inconclusive
Cc1ccc(OCc2ccc(-c3nc(C#N)c(NCc4cccnc4)o3)o2)cc1	S2 tox inconclusive, ATXN2 expr inh inconclusive (no result: IL-1B inflam inh)
Cc1cccc(/C=N/NC(=O)c2ccccc2OCc2cccc(Br)c2)n1	IL-1B inflam inh -87, S2 tox inconclusive, ATXN2 expr inh inconclusive
CCCC(=O)NNC(=O)CCC(=O)Nc1ccccc1Cl	none
O=S1(=O)CCO[C@H]2CCCC[C@@H]2N1Cc1ccccc1F	none (no result: IL-1B inflam inh, S2 tox, ATXN2 expr inh)
CCS(=O)(=O)NCc1c(C)ncc2c1CCN(C(=O)c1csc(-c3cccs3)n1)C2	none (no result: IL-1B inflam inh, HepG2 viability, TGFb SMAD3 inh, ATXN2 expr inh)
Cc1ccc(NC(=O)c2cc([N+](=O)[O-])ccc2N2CCOCC2)cc1S(=O)(=O)N1CCOCC1	TGFb SMAD3 inh inconclusive
Cc1ccc(NCc2nc3ccccc3n2CCOc2ccccc2C)cc1	S2 tox inconclusive, TGFb SMAD3 inh inconclusive (no result: IL-1B inflam inh)
CSc1ccc(Cl)c(C(=O)NCCOc2ccccc2)c1	IL-1B inflam inh inconclusive
COc1cccc2sc(N(CCCN(C)C)C(=O)c3ccc(S(=O)(=O)N4CCc5ccccc5C4)cc3)nc12	IL-1B inflam inh -97.2, S2 tox inconclusive, TGFb SMAD3 inh inconclusive, ATXN2 expr inh inconclusive
CCc1nc2ccc(C(=O)NCc3ccc(OC)cc3)cn2c1N(C)Cc1ccc(OC)cc1	S2 tox inconclusive
CC(=O)NCCCNC(=S)NCCCN(Cc1ccc(Cl)cc1)c1ccc(Br)cn1	S2 tox inconclusive, HepG2 viability 12.6µM!, TGFb SMAD3 inh 15.8µM, ATXN2 expr inh inconclusive (no result: IL-1B inflam inh)
NC(=S)NN=C1c2cc(OCCN3CCOCC3)ccc2-c2ccc(OCCN3CCOCC3)cc21	IL-1B inflam inh -96, TGFb SMAD3 inh inconclusive, ATXN2 expr inh 7.9µM (no result: S2 tox)
O=c1[nH]c(-c2ccccc2)cs1	none
NS(=O)(=O)c1ccc(NC(=O)c2nc(S(=O)(=O)Cc3ccccc3F)ncc2Cl)cc1	TGFb SMAD3 inh inconclusive (no result: IL-1B inflam inh, S2 tox, ATXN2 expr inh)
Cc1ccsc1C(=O)N(Cc1cc2ccc(F)cc2nc1N1CCC(O)CC1)CC1CCCO1 (centres undefined)	none (no result: IL-1B inflam inh, HepG2 viability, TGFb SMAD3 inh, ATXN2 expr inh)
